Source: PubChem BioAssay (National Center for Advancing Translational Sciences (NCATS))
TDP1 inh: qHTS Assay for Inhibitors of Tyrosyl-DNA Phosphodiesterase (TDP1); recombinant TDP1, AlphaScreen DNA substrate cleavage; Potency, µM (titrated, usually from 130 µM), inactives show at the highest dose activity change, negative = inhibition, usual class: inhibitors; hit rate 0.28% among 350,000; AID 485290, 2010; also: % is scaled to controls: 0 for no effect and ±100 for the full control effect; nearly all actives have a fitted effect of over 40% in size
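AlphaScreen read-out: signal falls as enzyme removes the 3' tyrosine-FITC from a 5'-biotinylated DNA oligo (15 nM, 5 min, RT). Enzyme was E. coli-made recombinant Tdp1 at 1 nM, exposed to compound for 15 min beforehand; beads 10 ug/ml, 10 min.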
VDR inhibitor: Inhibitors of the vitamin D receptor (VDR): qHTS. hit rate 0.93% among 400,000. Potency, µM, for inactives: max response, negative = inhibition, actives largely listed as inhibitors. VDR-SRC2-3 peptide fluorescence polarization, 2 h; also: % is scaled to controls: 0 for no effect and ±100 for the full control effect
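The screen uses fluorescence polarization to detect compounds that interfere with recruitment of the SRC2-3 coactivator peptide to VDR; plates are read after 2 h at room temperature.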
S-ASM inh: Inhibitors of Secretory Acid Sphingomyelinase (S-ASM): qHTS. hit rate 0.006% among 340,000. Potency, µM (series often up to 57.5 µM), for inactives: top-dose activity change, negative = inhibition, most hits filed as inhibitors. placental ASM, HMU-PC fluorogenic substrate, 60 min
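Fluorescence read-out (Ex 386 nm, Em 447 nm) after stopping the reaction at pH 10. Enzyme: ASM from human placenta; substrate HMU-PC0, 9 uM final; 60 min, 37 °C. Compound preincubation 10 min, ambient temperature.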
Pin1 inh: qHTS Assay to Find Inhibitors of Pin1; Peptidyl-prolyl cis-trans isomerase NIMA-interacting 1 (Homo sapiens), Q13526; Pin1 FP peptide displacement, HiFluor488, 10 min; Potency, µM (series often up to 115 µM), inactives show at the top dose activity, negative = inhibition, actives largely listed as inhibitors; hit rate 0.009% among 390,000; active = well fitted inhibition curve with a large enough effect in the polarisation, with a control signal flat, not every such curve was filed as active; inconclusive = small, poorly fitted or top-dose-only effect, or effect the other way, or a change in a side signal; inactive = no such curve, though single readings can be large or run the other way; the % refers to the polarisation; also: % is scaled to controls: 0 for no effect and ±100 for the full control effect
PLK1 PBD block: qHTS for Inhibitors of PLK1-PDB (polo-like kinase 1 - polo-box domain): Primary Screen; Plk1 PBD binding of FITC phosphopeptide, fluorescence polarization; hit rate 2.8% among 360,000; Potency, µM, inactives show max response, negative = inhibition, hits mostly inhibitors; Serine/threonine-protein kinase PLK1 (Homo sapiens), P53350; also: series mostly up to about 57 µM; % is scaled to controls: 0 for no effect and ±100 for the full control effect; nearly all actives have a fitted effect of over 65% in size
Target sequence (P53350 whole entry, looked up, the tested form may be a part): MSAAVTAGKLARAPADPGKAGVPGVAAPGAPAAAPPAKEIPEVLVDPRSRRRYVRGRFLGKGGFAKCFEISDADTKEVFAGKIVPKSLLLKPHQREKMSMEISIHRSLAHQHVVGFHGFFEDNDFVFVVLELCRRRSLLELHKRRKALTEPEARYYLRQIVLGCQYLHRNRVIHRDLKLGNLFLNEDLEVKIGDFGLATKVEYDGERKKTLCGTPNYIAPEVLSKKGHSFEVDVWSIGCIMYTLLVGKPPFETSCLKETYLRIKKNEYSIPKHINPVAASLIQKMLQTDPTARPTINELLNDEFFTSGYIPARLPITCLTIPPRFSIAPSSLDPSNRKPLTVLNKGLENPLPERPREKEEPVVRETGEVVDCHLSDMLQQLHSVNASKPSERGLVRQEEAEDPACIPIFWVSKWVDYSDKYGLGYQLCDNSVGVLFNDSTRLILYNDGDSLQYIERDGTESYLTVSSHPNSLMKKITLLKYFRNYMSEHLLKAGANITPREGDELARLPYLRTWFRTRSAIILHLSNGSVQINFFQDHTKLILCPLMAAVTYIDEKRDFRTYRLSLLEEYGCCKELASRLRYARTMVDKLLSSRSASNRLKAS
Tb PFK inh: qHTS Assay to Find Inhibitors of T. brucei phosphofructokinase | ATP-dependent 6-phosphofructokinase (Trypanosoma brucei brucei), O15648 | T. brucei PFK, ADP-Glo luminescence | hit rate 0.17% among 330,000 | Potency, µM (titrated, usually from 57.5 µM), inactives show top-dose activity, negative = inhibition, usual class: inhibitors | AID 485367, 2010;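 also: 0% = uninhibited 1x PFK enzyme wells and -100% = no-enzyme wells; nearly all actives have a fitted effect of over 60% in size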
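PFK 1.25 nM, F6P 0.5 mM, ATP 0.1 mM, 0.1 M TEA pH 8.0, 5 mM MgCl2, 0.01% Tween20, 0.1% BSA; 45 min RT. ADP-Glo readout. qHTS titration up to 57 uM; curves fitted, compounds curve-classed.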
An asterisk follows results filed as active; ! = a repeat was not active; [ ] = dose if it differs, or a comment. Only some compounds are listed: those with a hit (about 3.1% of all), similar ones and a draw of the others. Unless noted, calls follow the shape of the dose curve; as a rule, active = well fitted curve in the direction sought with a large enough effect; inconclusive = small, poorly fitted or top-dose-only effect, or another doubt; inactive = no such curve, though single readings can be large; an effect the other way counts as inactive or inconclusive. Potency is read from the fitted curve at half-maximal effect.

`CCOC(=O)c1ccccc1NC(=O)COC(=O)CCC1CCCC1` gave TDP1 inh 50.1µM*, VDR inhibitor -10.5%, S-ASM inh -8.3%, Pin1 inh -2.1%, PLK1 PBD block 3.7% and Tb PFK inh 0.9%.
CC(=O)Nc1cccc(C(=O)N/N=C/c2cccnc2)c1 was read as TDP1 inh 1.2%, VDR inhibitor -5.6%, S-ASM inh -3.2%, Pin1 inh 0.9%, PLK1 PBD block 23.8µM* and Tb PFK inh -4.5%.
For Cc1ncc(CO)c(/C=N/Nc2ccc(C(F)(F)F)cn2)c1O the results were TDP1 inh 9.3%, VDR inhibitor inconclusive, S-ASM inh inactive, Pin1 inh -1.6%, PLK1 PBD block 26.7µM* and Tb PFK inh -2.0%.
`CC(C)C[C@H](N)c1nnc(S(=O)(=O)Cc2cccc(F)c2)o1` gave TDP1 inh 3.1%, VDR inhibitor 17.8µM*, S-ASM inh 2.3%, Pin1 inh -1.4%, PLK1 PBD block inconclusive and Tb PFK inh -1.8%.
O=c1nc(SCc2c(F)cccc2Cl)nc(-c2ccccc2)[nH]1 was read as VDR inhibitor -3.7%, S-ASM inh -0.7%, Pin1 inh 0.1%, PLK1 PBD block 26.7µM* and Tb PFK inh -7.4%.
`COc1cc2c(cc1OC)-c1n[nH]c(=S)n1C(C)(C)C2` gave TDP1 inh 1.1%, VDR inhibitor -3.8%, S-ASM inh -1.1%, Pin1 inh 6.6%, PLK1 PBD block inconclusive and Tb PFK inh -9.7%.
`CN(C)c1nc(N)c(C#N)c(C#N)c1C#N` gave VDR inhibitor -14.3%, S-ASM inh 80.6%, Pin1 inh -0.5% and PLK1 PBD block 26.7µM*.
`CCOC(=O)c1cc(-c2ccccc2)n(CCC(=O)Nc2ccc(Cl)c(C(F)(F)F)c2)c1C` gave TDP1 inh 0.9%, VDR inhibitor -1.0% and Pin1 inh 1.1%.
`O=[S+]([O-])(c1ccc2c(c1)OCCO2)N1CCN([S+](=O)([O-])c2cc(Cl)ccc2F)CC1` gave Pin1 inh 9.0%.
`O=C(Nc1nnc(C23CC4CC(CC(C4)C2)C3)s1)c1ccc(N2C(=O)CCC2=O)cc1` gave TDP1 inh 44.7µM*, VDR inhibitor 2.4%, S-ASM inh 2.4%, Pin1 inh -10.6%, PLK1 PBD block -12.2% and Tb PFK inh -14.2%.
For CN(C)S(=O)(=O)c1ccc(C(=O)NC(=O)CSc2ccccc2)cc1 the results were TDP1 inh 0.0%, VDR inhibitor -9.4%, S-ASM inh -1.2%, Pin1 inh -8.0%, PLK1 PBD block -26.1% and Tb PFK inh -2.5%.
`CN1CCc2c(c3cnc4cc(Cl)ccc4c3n2C)C1` gave TDP1 inh -1.8%, VDR inhibitor -18.8% and Pin1 inh -0.3%.
For CC1CCN(C(=S)c2ccccc2O)CC1 the results were TDP1 inh -3.3%, VDR inhibitor inconclusive, S-ASM inh 1.3%, Pin1 inh 6.6%, PLK1 PBD block 15µM* and Tb PFK inh -11.2%.
Cn1c(=O)c(=O)n(C)c2cc(N3CCOCC3)c(NS(=O)(=O)c3ccc(F)c(Cl)c3)cc21 was read as TDP1 inh 3.6%, VDR inhibitor -24.9%, S-ASM inh -0.7%, Pin1 inh -1.5%, PLK1 PBD block -14.4% and Tb PFK inh 1.2%.
`CCC(=O)Nc1ccc(C(=O)COC(=O)c2nc3nccc(C)n3n2)cc1` gave TDP1 inh 15.8µM*, VDR inhibitor 3.9%, S-ASM inh -0.3%, Pin1 inh inconclusive, PLK1 PBD block inconclusive and Tb PFK inh inconclusive.
COc1ccc(C(=S)N2CCN(c3ccccc3Cl)CC2)cc1OC was read as TDP1 inh 5.6%, VDR inhibitor inconclusive, S-ASM inh -4.0%, Pin1 inh 1.8%, PLK1 PBD block 9.47µM* and Tb PFK inh inconclusive.
For C[C@H](NC(=O)CNC(=O)[C@@H](NC(=O)[C@H](Cc1ccccc1)NC(=O)CNC(=O)CNC[C@@H](N)Cc1ccccc1)[C@@H](C)O)C(=O)N[C@@H](CCCN=C(N)N)C(=O)N[C@@H](CCCCN)C(=O)N[C@@H](CO)C(=O)N[C@@H](C)C(=O)N[C@@H](CCCN=C(N)N)C(=O)N[C@@H](CCCCN)C(N)=O the results were TDP1 inh 15.4% and VDR inhibitor -3.8%.
COc1ccc(C=C2c3ccccc3C(=O)c3ccccc32)cc1O was read as TDP1 inh 23.3% and VDR inhibitor inconclusive.
`Cc1ccc(O)c(C2=NNC(c3ccc(Cl)cc3)C2)c1` (stereo not drawn) gave TDP1 inh 8.2%, VDR inhibitor -20.8%, S-ASM inh -7.6%, Pin1 inh 8.6%, PLK1 PBD block -8.7% and Tb PFK inh 0.2%.
Screening Oc1ccc(CNCc2ccccc2F)c2cccnc12 returned TDP1 inh 1.3% and Pin1 inh 6.5%.
Screening Cc1ccc(NC(=O)CSc2n[nH]c(-c3ccc(F)cc3)n2)cc1F returned TDP1 inh 8.1%, VDR inhibitor inconclusive and Pin1 inh 0.8%.
For COCc1[nH]nc2c1C(c1ccsc1)C(C#N)=C(N)O2 (stereo not drawn) the results were TDP1 inh 2.1%, VDR inhibitor -3.9%, S-ASM inh 0.5%, Pin1 inh -5.3%, PLK1 PBD block 26.7µM* and Tb PFK inh 1.5%.
O=C(O)c1cc(=O)n(Cc2ccccc2)c(=O)[nH]1 was read as VDR inhibitor -12.0%, S-ASM inh -1.1%, Pin1 inh -3.1%, PLK1 PBD block 0.5% and Tb PFK inh -4.6%.
Screening COc1ccc(C(=O)Nc2ccc(-c3n[nH]c(=S)o3)cc2)cc1OC returned VDR inhibitor inconclusive, S-ASM inh -1.0%, Pin1 inh -2.8%, PLK1 PBD block 11.9µM* and Tb PFK inh 17.5%.
CC(C)=CCC/C(C)=C/COc1c2occc2cc2ccc(=O)oc12 was read as TDP1 inh 20µM*!, VDR inhibitor -6.8%, S-ASM inh -6.2%, Pin1 inh inconclusive, PLK1 PBD block -2.9% and Tb PFK inh -7.2%.
Screening CC[C@H](C)[C@H](NC(=O)[C@H](CC(=O)O)NC(=O)[C@H](CC(C)C)NC(=O)[C@H](NC(C)=O)C(c1ccccc1)c1ccccc1)C(=O)N[C@H](C(=O)N[C@@H](Cc1c[nH]c2ccccc12)C(=O)O)[C@@H](C)CC returned TDP1 inh 7.5% and VDR inhibitor 3.4%.
`C=CCN1c2ccccc2[C@]23C[C@@H](C(=O)OC)N(S(=O)(=O)c4c(C)noc4C)C2=NC(C(=O)OC)=C(C(=O)OC)[C@H]13` gave TDP1 inh 8.6%[12.3 µM].
`COc1ccc(-c2nc(SCC(=O)NCCCc3ccccc3)n[nH]2)cc1` gave TDP1 inh 5.4%, VDR inhibitor 12.8% and Pin1 inh inconclusive.
For COc1cc(C(=O)Nc2ccccc2SCc2cc(=O)n3nc(C)sc3n2)cc(OC)c1OC the results were TDP1 inh 5.1%, VDR inhibitor inconclusive, S-ASM inh -2.2%, Pin1 inh -5.0%, PLK1 PBD block 26.7µM* and Tb PFK inh 2.1%.
